# From PubChem BioAssay AID588832 (Broad Institute, 2011)
# In all, about 8,000 compounds went through this assay and fewer than 10 were called active. The list is a sample of the results. Values without a mark were called inactive. No rule for the calls is given here.
# Tested on: hedgehog, isoform A (Drosophila melanogaster)
# Assay: Drosophila hedgehog isoform A inhibitors, primary screen, biochemical, plate reader, single concentration (AID 588832);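 also: 0% = neutral control wells and 100% = positive control wells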
# Conditions: Biochemical plate reader assay, at 30.3 µM, stronger effect = higher value
row,Structure (SMILES),inhibition
1,CCOc1ccc(CC(=O)NCc2ccc3c(c2)cc(C)n3C)cc1,3.85%
2,O=C(NCCCN1CCOCC1)c1ccccc1N1C(=O)[C@@H]2Cc3c([nH]c4ccccc34)C(c3cccc(Cl)c3)N2C1=O (some centres not stated),0%
3,Cc1cc2cc(CNS(=O)(=O)c3ccccc3)ccc2n1C,7.14%
4,O=C(c1cnn(-c2ccccc2)c1-n1cccc1)N1CCN(C2CCCCC2)CC1,9.55%
5,CC(=O)Oc1cc(O)c2c(=O)c(OC(C)=O)c(-c3ccc(OC(C)=O)c(OC(C)=O)c3)oc2c1,19.3%
6,CCCNC(=O)C1=C(C)C(=O)OC12CCC(C)CC2 (configuration not stated),9.55%
7,CCN1C(=O)c2ccccc2S(=O)c2ccc(C(=O)NCCCN3CCCC3=O)cc21 (configuration not stated),-4.3%
8,O=C(NCCN1CCCC1)c1ccc2c(c1)N(Cc1ccc(F)cc1)C(=O)c1ccccc1S2=O (configuration not stated),0.909%
9,CC(C)(O)CCCC(C)(O)c1ccc(C(=O)O)cc1O (configuration not stated),6.9%
10,COc1cccc(C2c3[nH]c4ccccc4c3C[C@H]3C(=O)N(c4ccccc4C(=O)N4CCCC4C(=O)O)C(=O)N23)c1 (some centres not stated),-3.51%
11,Cn1c(C(=O)NCCN2CCc3ccccc3C2)cc2c(=O)n(C)c3ccccc3c21,20.8%
12,Cc1cc(Nc2ccc(C(C)C)cc2)n2ncnc2n1,6.72%
13,COc1cccc(-c2nc(C(=O)NCC3CCCO3)cc3c2[nH]c2ccccc23)c1 (configuration not stated),0.0615%
14,COC(=O)C(N)CCCCN (configuration not stated),3.45%
15,CCc1cccc(NC2c3ccccc3C(=O)N2c2ccc(C)cn2)c1 (configuration not stated),5.06%
16,Cn1c(=O)c2c(SC3CCCC3)nc(C3CC3)nc2n(C)c1=O,9.74%
17,CC1CCN(Cc2ccc(NC(=O)C3CCN(c4nnc(-n5cccc5)s4)CC3)cc2)CC1,1.99%
18,CCOC(=O)N1CCC(N2Cc3cccc(C(=O)N4CCN(C5CCCCC5)CC4)c3C2=O)CC1,5.77%
19,CC(NC(=O)c1ccc(NC2=NC3CS(=O)(=O)CC3S2)cc1)c1ccccc1 (configuration not stated),5.06%
20,CCOc1ccc(-c2nc(CS(=O)(=O)CC(=O)NCc3ccc(F)cc3)c(C)o2)cc1,3.57%
21,COc1ccc(-c2nc(CS(=O)CC(=O)NCCC3=CCCCC3)c(C)o2)cc1 (configuration not stated),7.69%
22,Cc1cc(Cl)cc2sc(NC(=O)c3ccco3)nc12,3.57%

row,Structure (SMILES),inhibition
1,CC(=O)O[C@H]1C(=O)[C@@]2(C)C([C@H](OC(=O)c3ccccc3)[C@]3(O)C[C@H](OC(=O)[C@H](O)[C@@H](NC(=O)c4ccccc4)c4ccccc4)C(C)=C1C3(C)C)[C@]1(OC(C)=O)CO[C@@H]1C[C@H]2O (some centres not stated),5.12%
2,CC1CCCN(C(c2ccccc2)c2sc3ncnn3c2O)C1 (configuration not stated),5.06%
3,COc1ccc(-n2c(Cc3cccn3C)nnc2SCC(=O)Nc2ccccc2OC)cc1,5%
4,O=C(CCC(=O)N1CCOc2ccccc21)N1CCOCC1,9.62%
5,Cc1c(C(=O)NNc2cc(=O)n(C)c(=O)n2C)cccc1[N+](=O)[O-],1.72%
6,CCc1ccc(NC(=O)CSc2nnc(Cn3c(=O)sc4ccccc43)n2C)cc1,16.7%
7,O=C(Cn1ncc2c1-c1ccccc1OC2)Nc1ccc(S(=O)(=O)N2CCCCC2)cc1,6.96%
8,Cc1[nH]c2ccccc2c1SCC(=O)N1CCCc2ccccc21,1.79%
9,Cc1cccc(N2CCN(C(=O)CCC(=O)N3CC(C)Oc4ccc(C)cc43)CC2C)c1 (configuration not stated),5.06%
10,CCCCOC(=O)c1cc(=O)[nH]c(=O)[nH]1,5.12%
11,Cc1ccc2c(c1)N(C(=O)CCC(=O)NCCCN1CCOCC1)CC(C)O2 (configuration not stated),7.08%
12,CCOc1ccc(C(=O)c2cnc3ccccc3c2N2CCN(CC)CC2)cc1,20%
13,Cc1c(S(=O)(=O)Nc2cccc(Cl)c2)c(=O)n(C)c(=O)n1C,0.909%
14,Cc1ccc(NC(=O)C2CCCN(S(=O)(=O)c3ccc4[nH]c(=O)ccc4c3)C2)cc1C (configuration not stated),0%
15,COc1ccc2[nH]c3c(c2c1)CCN1C(=O)N([C@@H](C)C(=O)NCc2ccc(C)cc2)C(=O)[C@]31C,0%
16,Cc1ccc(C(=O)NCCSc2c(C)[nH]c3ccccc23)cc1[N+](=O)[O-],3.51%
17,COC(=O)c1ccccc1NC(=O)C1CCCN(c2nnc(-n3cccc3)s2)C1 (configuration not stated),0.909%
18,CC1Cc2nc(SCC(=O)N3CCCc4ccccc43)n(C)c(=O)c2S1 (configuration not stated),0%
19,CCCCNC(=S)NCc1ccc2[nH]c(C)cc2c1,-0.909%
20,Cc1cc2ccccc2n1CCNC(=O)C(C)C,5.17%
21,Cc1ccc(C)c(N2CCN(C(=O)c3ccc4c(=O)n5c(nc4c3)CCCCC5)CC2)c1,-12.9%
22,Cc1cccc(-n2c(CNC(=O)c3ccccc3)nnc2SCC(=O)Nc2nccs2)c1,12.5%

row,Structure (SMILES),inhibition
1,Cc1ccccc1C(=O)Nc1nnc(S(=O)(=O)N2CCCCC2)s1,3.67%
2,COc1ccccc1NC(=O)NCCCN1CCN(c2cccc(Cl)c2)CC1,-5.49%
3,C=CC[C@]12C[C@@H](OC)C(=O)C=C1O[C@@H](c1ccc(OC)c(OC)c1)[C@H]2C,8.62%
4,Cc1ccc(S(=O)(=O)Nc2ccc(O)c3ncccc23)cc1,64.4% (active)
5,O=c1cc(-c2ccc(O)cc2)oc2c(-c3c(O)cc(O)c4c(=O)cc(-c5ccc(O)cc5)oc34)c(O)cc(O)c12,3.51%
6,O=C(O)c1cccc(N2C(=O)C3CC=C(Cl)CC3C2=O)c1 (configuration not stated),14.9%
7,Cn1cc(S(=O)(=O)N2CCc3ccccc32)cc1C(=O)NC1CCCCC1,10.2%
8,CCOC(=O)Cn1c(=O)n(Cc2ccco2)c(=O)c2ccc(C(=O)NC3CCCC3)cc21,-13%
9,O=C(NCc1ccco1)C(=O)NCC1OCCN1S(=O)(=O)c1ccccc1 (configuration not stated),7.69%
10,O=C(CN1CCOc2ccccc21)NC1CCCCCCC1,25%
11,COc1ccc(-c2cc(=O)oc3c(C)c(OC(C)C(=O)NCc4ccccn4)ccc23)cc1 (configuration not stated),4.89%
12,Cc1ccc(Cl)cc1N1CCN(C(=O)C2CCN(c3nnc(-n4cccc4)s3)CC2)CC1,15.4%
13,COc1ccc(N(C(=O)c2ccncc2)S(=O)(=O)c2ccc(OC)c(OC)c2)cc1,11.1%
14,COc1ccc(CNS(=O)(=O)c2cc3c(cc2Cl)NC(=O)CO3)cc1,7.24%
15,COc1ccc(Cl)cc1N1C(=O)C2CCCN2C1c1ccc(F)c(F)c1 (configuration not stated),14.9%
16,CCOc1ccc(-n2c(SCC(=O)N3CCc4ccccc43)nnc2-c2c[nH]c3ccccc23)cc1,13.3%
17,Cn1c(=O)cc(N2CCc3ccccc32)[nH]c1=O,1.79%
18,O=C(CCC(=O)N1CCOc2ccccc21)Nc1ccccc1Br,6.78%
19,C/C=C(/C)C(=O)OC1c2c(ccc3ccc(=O)oc23)OC(C)(C)C1OC(=O)/C(C)=C\C (configuration not stated),5.23%
20,Cc1oc(-c2ccc(Cl)cc2)nc1CS(=O)CC(=O)NCc1cccs1 (configuration not stated),5.23%
21,CCOC(=O)c1c(C)c(-c2ccccc2)n(CC(=O)N2CCCC2)c1C,0.909%
22,Cc1cc(C)cc(N2CC(c3nc4ccccc4n3C)CC2=O)c1 (configuration not stated),5.06%

row,Structure (SMILES),inhibition
1,CC1Cc2ccccc2N1C(=O)c1cnc2sccn2c1=O (configuration not stated),-0.943%
2,C[C@H](NC(=O)[C@H]1N2C(=O)c3ccccc3C2SC1(C)C)C(=O)N1CCC[C@H]1CO (some centres not stated),1.72%
3,CCC1=Nc2cc(C(=O)O)ccc2Sc2ccccc21,1.79%
4,O=C(Nc1ccccc1)N1CCC(n2c(=O)[nH]c3ccccc32)CC1,11.9%
5,NC(=O)c1c(NC(=O)c2c(F)cccc2F)sc2c1CCN(Cc1ccccc1)C2,0%
6,O=C(COC(=O)C1CC(=O)N(C2CCCCC2)C1)c1ccc(F)cc1 (configuration not stated),15%
7,COc1ccc(NC(=O)c2cc(CC(C)C)on2)cc1OC,8.45%
8,Cc1ccc(-c2nc3cccnc3s2)cc1NS(=O)(=O)c1ccc2c(c1)CCCC2,6.78%
9,CCCn1c(CN2CCCCC2C)nc2c1c(=O)n(C)c(=O)n2C (configuration not stated),3.57%
10,Cc1cnc(NC(=O)CSc2nnc(COc3c(C)cccc3C)o2)s1,10%
11,C[C@@H]1Cc2c(O)c(O)cc(O)c2C(=O)O1,4.89%
12,Cc1ccc2c(c1)N(CC(=O)NC1CCCC1)C(=O)c1cccnc1O2,16.7%
13,Cn1cccc1Cc1nnc(SCC(=O)Nc2ccc(F)cc2)n1CCc1ccccc1,17.4%
14,Cc1c(S(=O)(=O)Nc2cc(Cl)ccc2Cl)c(=O)n(C)c(=O)n1C,5.23%
15,COc1cc(OC)cc(C(=O)OCn2nnc3ccccc3c2=O)c1,0%
16,COc1ccccc1NS(=O)(=O)c1cc2c(cc1C)NC(=O)CO2,9.62%
17,O=c1cc(-c2ccc(O)cc2)oc2c(O)c(O)c(O)c(O)c12,89.5% (active)
18,Cc1cc(C)n2c(SCC(=O)Nc3ccccc3)nnc2n1,-12.9%
19,CCOC(=O)N1CCN(c2cc(=O)n(-c3ccc(Br)cc3)c(=O)[nH]2)CC1,6.78%
20,COc1cc2cccc(OC)c(=O)c2c(OC)c1OC,-1.79%
21,Cc1cccc(C(=O)N2CCN(Cc3ccc4c(c3)OCO4)CC2)c1,5.77%
